This is an account of results in PubChem BioAssay (NCI).

The structures appear in SMILES notation. About 83,000 compounds went through this panel and 20% of them were active in at least one assay; those are over-represented in the sample as a whole.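 Percent growth is the endpoint: 0 to 100 indicates growth inhibition (40 means 60% inhibition), 0 means no net growth, and negative values indicate cell death.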 Unmarked numbers belong to inactive results. The source made the active and inactive calls. How the source made its calls: active means growth percent below 10; inactive means the rest.

What all share (experiment): NCI-60 one-dose screen, 48 h (100 = growth as untreated, 0 = no growth, -100 = all killed)
What all share (settings): 10 µM unless noted

Test [1] relates to T-47D breast.
Test [2] relates to BT-549 breast.
For test [3], the system named is MDA-MB-435 melanoma.
Test [4] relates to SW-620 colon.
The test system of test [5] is MCF7 breast.
Test [6] has as its system HCT-116 colon.
For test [7], the system named is HCC-2998 colon.
Test [8] deals with KM12 colon.

For `COc1ccc2c(c1)cn1c3ccc(OC)cc3[nH]c(=O)c21`, the growth is -32.2% (active) in test [1]; -0.958% (active) in test [2]; -80% (active) in test [3]; -38.9% (active) in test [4]; -47.5% (active) in test [5]; -75.8% (active) in test [6]. The growth was -68.5% (active) in test [7] and -61.7% (active) in test [8].

`N#Cc1c(-c2ccccc2)cc(-c2ccccc2)n(CC(=O)NO)c1=O`: the growth in test [1] is 14.9%; in test [2] it was 1.67% (active); in test [3], 49.8%; in test [4], 59.8%; in test [5] it was 21.9%; in test [6] it was 40.7%. The figures for the growth in test [7] and in test [8] were 86.5% and 41.2%, respectively.

Turning to `Cc1c(C(=N)C(C#N)C#N)c(=N)oc2c1ccc1ccccc12`, the growth in test [1] was 71.9%; in test [2] it was 73.9%; in test [3] it was 83.6%; in test [4], 92.2%; in test [5] it was 57.9%; in test [6], 79.6%. In addition, the growth in test [7] is 80.3%; in test [8], 101%.

Turning to `COc1ccc(/C=C2\Oc3cc(OCCCN4CCCC4)ccc3C2=O)cc1`, the growth is 94% in test [1]; 95.5% in test [2]; 97.6% in test [3]; 77.1% in test [4]; 69.8% in test [5]; 55.7% in test [6]. The growth in test [7] is 91.3%; in test [8], 82.7%.

Consider `CC(=O)Nc1ccc(/C=C/C(=O)c2ccccc2)cc1`, for which the growth in test [1] is 73.9%; in test [2] it was 86.2%; in test [3], 114%; in test [4] it was 53.2%; in test [5], 56.4%; in test [6] it was 77%. Further, the figures for the growth in test [7] and in test [8] were 113% and 46.6%, respectively.

Consider `C[n+]1c(/C=C/c2c(O)ccc3ccccc23)ccc2ccccc21`, for which the growth in test [1] is 26.6%; in test [2], 27.9%; in test [3], 25.6%; in test [4] it was 17%; in test [5], 15.9%; in test [6] it was -13.9% (active). Moreover, the growth in test [7] is 59.8%; in test [8] it was 38.7%.

For `CN(C)CCN1C(=O)c2ccc3c4c(ccc(c24)C1=O)C(=O)N(CCN=C=S)C3=O`, the growth in test [1] is -54.5% (active); in test [2], -87.5% (active); in test [3] it was -90.9% (active); in test [4] it was -68.1% (active); in test [5] it was -67.7% (active); in test [6], -71.9% (active). For the same molecule, the growth in test [7] is -87.4% (active); in test [8], -93% (active).

For the molecule `COc1ccc(C(=O)c2cc(OC)c3c(c2)OCO3)cc1O`, the growth in test [1] was 56.9%; in test [2] it was 54.5%; in test [3], -22.5% (active); in test [4] it was 24.6%; in test [5], 17.1%; in test [6] it was 7.71% (active). For the same molecule, the figures for the growth in test [7] and in test [8] were 16.2% and 4.48% (active), respectively.

With `COc1cc(-c2nn(-c3cccc(NC(=O)Nc4ccc(Cl)c(C(F)(F)F)c4)c3)cc2-c2ccncc2)ccc1Cl`, the growth is 0.618% (active) in test [1]; 7.16% (active) in test [2]; -52.3% (active) in test [3]; 15.4% in test [4]; 0.143% (active) in test [5]; 5.3% (active) in test [6]. Further, the growth in test [7] was 8.88% (active); in test [8], 2.88% (active).

Take `COc1ccc(-n2c(-c3ccccc3)c(-c3ccccc3)c3c(SCC(=O)N/N=C/c4ccc(Cl)cc4)ncnc32)cc1`: the growth was 79.9% in test [1]; 85.2% in test [2]; 98.6% in test [3]; 99% in test [4]; 85% in test [5]; 87.8% in test [6]. For the same molecule, the values for the growth in test [7] and in test [8] were 93.2% and 89.1%, respectively.

Regarding `Cc1ccc(N2CCN(C(C)C(N)=O)CC2)cc1` (configuration not stated), the growth was 102% in test [1]; 88.9% in test [2]; 114% in test [3]; 107% in test [4]; 106% in test [5]; 98.3% in test [6]. For the same molecule, the growth in test [7] is 102%; in test [8] it was 112%.

For the molecule `N=C(N)c1ccc(-c2ccc(-c3ccc(-c4cccs4)s3)s2)cc1`, the growth in test [1] is 76%; in test [2], 99.5%; in test [3] it was 103%; in test [4], 99.6%; in test [5], 84%; in test [6], 93.6%. Also, the growth was 98.7% in test [7] and 96.8% in test [8].

In the case of `COc1cc(NC(=O)SC2=NCCS2)cc(OC)c1`, the growth in test [1] is 87.2%; in test [2], 95.4%; in test [3], 113%; in test [4], 95.8%; in test [5], 94.1%; in test [6] it was 108%. The growth in test [7] is 114%; in test [8], 106%.

As for `C=C1CC2(OC1=O)C(=O)N(CCCN1C(=O)C3(CC(=C)C(=O)O3)c3ccccc31)c1ccccc12` (configuration not stated), the growth was 4.15% (active) in test [1]; 33.5% in test [2]; -17.1% (active) in test [3]; -67.4% (active) in test [4]; -18.9% (active) in test [5]; -8.31% (active) in test [6]. Further, the growth in test [7] was 86.2%; in test [8], 72.9%.
